Experimental data: the supplement of paper PMC6992640

How the values were obtained:
[1] = test system: HCI01 (cells of a triple-negative basal-like breast cancer xenograft); test: cell viability of combination (% of vehicle); higher = less cytotoxic; details: 1 µM; 72 h; partner dose: 10 nM
Method: (§1)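 PDX cells were treated for 72 h with each drug at 1 µM plus afatinib (10 nM; 1 µM for WHIM30). Luciferase viability is expressed as percent of vehicle.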

[2] = test system: WHIM2 (cells of a triple-negative basal-like breast cancer xenograft); test: as above; details: 1 µM; 72 h; partner dose: 10 nM
Method: as §1

Row | SMILES | cell viability of combination [1] | cell viability of combination [2]
1 | CC(=O)c1cc2c(o1)C(=O)c1ccccc1C2=O [Napabucasin] + CN(C)C/C=C/C(=O)Nc1cc2c(Nc3ccc(F)c(Cl)c3)ncnc2cc1O[C@H]1CCOC1 [Afatinib] | 16.2 | 29.7
2 | CS(=O)(=O)CCNCc1ccc(-c2ccc3ncnc(Nc4ccc(OCc5cccc(F)c5)c(Cl)c4)c3c2)o1.Cc1ccc(S(=O)(=O)O)cc1.Cc1ccc(S(=O)(=O)O)cc1 [Lapatinib Ditosylate] + CN(C)C/C=C/C(=O)Nc1cc2c(Nc3ccc(F)c(Cl)c3)ncnc2cc1O[C@H]1CCOC1 [Afatinib] | 41.6 | 36.7
3 | C1=C\COCc2cc(ccc2OCCN2CCCC2)Nc2nccc(n2)-c2cccc(c2)COC/1 [Pacritinib] + CN(C)C/C=C/C(=O)Nc1cc2c(Nc3ccc(F)c(Cl)c3)ncnc2cc1O[C@H]1CCOC1 [Afatinib] | 37.8 | 38.8
4 | COC(=O)NC(C(=O)NC(Cc1ccccc1)C(O)CN(Cc1ccc(-c2ccccn2)cc1)NC(=O)C(NC(=O)OC)C(C)(C)C)C(C)(C)C (configuration not stated) [Atazanavir] + CN(C)C/C=C/C(=O)Nc1cc2c(Nc3ccc(F)c(Cl)c3)ncnc2cc1O[C@H]1CCOC1 [Afatinib] | 48.8 | 54
5 | CCCCc1oc2ccc(NS(C)(=O)=O)cc2c1C(=O)c1ccc(OCCCN(CCCC)CCCC)cc1.Cl [Dronedarone HCl] + CN(C)C/C=C/C(=O)Nc1cc2c(Nc3ccc(F)c(Cl)c3)ncnc2cc1O[C@H]1CCOC1 [Afatinib] | 54.4 | 52.5
6 | CC1CC(=O)NN=C1c1ccc(NN=C(C#N)C#N)cc1 (configuration not stated) [Levosimendan] + CN(C)C/C=C/C(=O)Nc1cc2c(Nc3ccc(F)c(Cl)c3)ncnc2cc1O[C@H]1CCOC1 [Afatinib] | 52.7 | 51.2
7 | CC(C)C1=CC(=C2NNC(=O)N2c2ccc3c(ccn3C)c2)C(=O)C=C1O [Ganetespib (STA-9090)] + CN(C)C/C=C/C(=O)Nc1cc2c(Nc3ccc(F)c(Cl)c3)ncnc2cc1O[C@H]1CCOC1 [Afatinib] | 49.1 | 29.1
8 | Clc1ccc(C(Cn2ccnc2)OCc2ccc(Sc3ccccc3)cc2)c(Cl)c1.O=[N+]([O-])O (configuration not stated) [Fenticonazole Nitrate] + CN(C)C/C=C/C(=O)Nc1cc2c(Nc3ccc(F)c(Cl)c3)ncnc2cc1O[C@H]1CCOC1 [Afatinib] | 49.2 | 49.9
9 | Cc1c(C(=O)NN2CCCCC2)nn(-c2ccc(Cl)cc2Cl)c1-c1ccc(Cl)cc1 [Rimonabant] + CN(C)C/C=C/C(=O)Nc1cc2c(Nc3ccc(F)c(Cl)c3)ncnc2cc1O[C@H]1CCOC1 [Afatinib] | 56.7 | 48.4
10 | COC(=O)C12CCC(C)(C)CC1C1C(=O)C=C3C4(C)C=C(C#N)C(=O)C(C)(C)C4CCC3(C)C1(C)CC2 (configuration not stated) [Bardoxolone methyl] + CN(C)C/C=C/C(=O)Nc1cc2c(Nc3ccc(F)c(Cl)c3)ncnc2cc1O[C@H]1CCOC1 [Afatinib] | 53.5 | 30.4
11 | C=C1C(=CC=C2CCCC3(C)C2CCC3C(C)CCCC(C)(C)O)CC(O)CC1O (configuration not stated) [Calcitriol] + CN(C)C/C=C/C(=O)Nc1cc2c(Nc3ccc(F)c(Cl)c3)ncnc2cc1O[C@H]1CCOC1 [Afatinib] | 42.1 | 31.2
12 | CNCCC(Oc1ccc(C(F)(F)F)cc1)c1ccccc1.Cl (configuration not stated) [Fluoxetine HCl] + CN(C)C/C=C/C(=O)Nc1cc2c(Nc3ccc(F)c(Cl)c3)ncnc2cc1O[C@H]1CCOC1 [Afatinib] | 46.4 | 43.8
13 | COc1cc(C(=O)O)ccc1NC(=O)C1NC(CC(C)(C)C)C(C#N)(c2ccc(Cl)cc2F)C1c1cccc(Cl)c1F (configuration not stated) + CN(C)C/C=C/C(=O)Nc1cc2c(Nc3ccc(F)c(Cl)c3)ncnc2cc1O[C@H]1CCOC1 [Afatinib] | 49.1 | 44.7
14 | CCC(NC(=O)C(C)NC)C(=O)N1CC(O)CC1Cc1c(-c2[nH]c3cc(F)ccc3c2CC2CC(O)CN2C(=O)C(CC)NC(=O)C(C)NC)[nH]c2cc(F)ccc12 (configuration not stated) + CN(C)C/C=C/C(=O)Nc1cc2c(Nc3ccc(F)c(Cl)c3)ncnc2cc1O[C@H]1CCOC1 [Afatinib] | 42.3 | 19.1
15 | CO[C@H]1/C=C/O[C@@]2(C)Oc3c(C)c(O)c4c(O)c(c(/C=N/N5CCN(C6CCCC6)CC5)c(O)c4c3C2=O)NC(=O)/C(C)=C\C=C\[C@H](C)[C@H](O)[C@@H](C)[C@@H](O)[C@@H](C)[C@H](OC(C)=O)[C@@H]1C [Rifapentine] + CN(C)C/C=C/C(=O)Nc1cc2c(Nc3ccc(F)c(Cl)c3)ncnc2cc1O[C@H]1CCOC1 [Afatinib] | 56.2 | 46.2
16 | N.N.O=C([O-])C1(C(=O)[O-])CCC1.[Pt+2] [Carboplatin] + CN(C)C/C=C/C(=O)Nc1cc2c(Nc3ccc(F)c(Cl)c3)ncnc2cc1O[C@H]1CCOC1 [Afatinib] | 60.1 | 53.1

Row | SMILES | cell viability of combination [1] | cell viability of combination [2]
17 | CC(C)(C)c1ccc(C(=O)CCCN2CCC(OC(c3ccccc3)c3ccccc3)CC2)cc1 [Ebastine] + CN(C)C/C=C/C(=O)Nc1cc2c(Nc3ccc(F)c(Cl)c3)ncnc2cc1O[C@H]1CCOC1 [Afatinib] | 48.2 | 50.3
18 | CN(C)CCOc1ccc(C(=C(CCCl)c2ccccc2)c2ccccc2)cc1.O=C(O)CC(O)(CC(=O)O)C(=O)O [Toremifene Citrate] + CN(C)C/C=C/C(=O)Nc1cc2c(Nc3ccc(F)c(Cl)c3)ncnc2cc1O[C@H]1CCOC1 [Afatinib] | 70.8 | 55.7
19 | CC(C)c1nc(CN(C)C(=O)NC(C(=O)NC(Cc2ccccc2)CC(O)C(Cc2ccccc2)NC(=O)OCc2cncs2)C(C)C)cs1 (configuration not stated) [Ritonavir] + CN(C)C/C=C/C(=O)Nc1cc2c(Nc3ccc(F)c(Cl)c3)ncnc2cc1O[C@H]1CCOC1 [Afatinib] | 49.1 | 49
20 | CCc1cnn2c(NCc3ccc[n+]([O-])c3)cc(N3CCCCC3CCO)nc12 (configuration not stated) + CN(C)C/C=C/C(=O)Nc1cc2c(Nc3ccc(F)c(Cl)c3)ncnc2cc1O[C@H]1CCOC1 [Afatinib] | 25.6 | 16.4
21 | COc1cc(C(=O)NS(=O)(=O)c2ccccc2C)ccc1Cc1cn(C)c2ccc(NC(=O)OC3CCCC3)cc12 [Zafirlukast] + CN(C)C/C=C/C(=O)Nc1cc2c(Nc3ccc(F)c(Cl)c3)ncnc2cc1O[C@H]1CCOC1 [Afatinib] | 61.4 | 52.2
22 | CC(C)C[C@H](NC(=O)[C@H](Cc1ccccc1)NC(=O)c1cnccn1)B(O)O [Bortezomib] + CN(C)C/C=C/C(=O)Nc1cc2c(Nc3ccc(F)c(Cl)c3)ncnc2cc1O[C@H]1CCOC1 [Afatinib] | 22.5 | 14.4
23 | O=C1C=CC=CC1=C1NC(=C2C=CC=CC2=O)N(c2ccc(C(=O)O)cc2)N1 [Deferasirox] + CN(C)C/C=C/C(=O)Nc1cc2c(Nc3ccc(F)c(Cl)c3)ncnc2cc1O[C@H]1CCOC1 [Afatinib] | 43.2 | 42.2
24 | COC(=O)c1ccc2c(c1)NC(=O)C2=C(Nc1ccc(N(C)C(=O)CN2CCN(C)CC2)cc1)c1ccccc1 [Nintedanib (BIBF 1120)] + CN(C)C/C=C/C(=O)Nc1cc2c(Nc3ccc(F)c(Cl)c3)ncnc2cc1O[C@H]1CCOC1 [Afatinib] | 45 | 22.5
25 | CNCCCC12CCC(c3ccccc31)c1ccccc12.Cl [Maprotiline HCl] + CN(C)C/C=C/C(=O)Nc1cc2c(Nc3ccc(F)c(Cl)c3)ncnc2cc1O[C@H]1CCOC1 [Afatinib] | 55.1 | 46
26 | CC(C)CC(NC(=O)C(CCc1ccccc1)NC(=O)CN1CCOCC1)C(=O)NC(Cc1ccccc1)C(=O)NC(CC(C)C)C(=O)C1(C)CO1 (configuration not stated) [Carfilzomib (PR-171)] + CN(C)C/C=C/C(=O)Nc1cc2c(Nc3ccc(F)c(Cl)c3)ncnc2cc1O[C@H]1CCOC1 [Afatinib] | 17.5 | 26.7
27 | CCN(CC)CCNC(=O)c1c(C)[nH]c(C=C2C(=O)Nc3ccc(F)cc32)c1C.O=C(O)CC(O)C(=O)O [Sunitinib malate] + CN(C)C/C=C/C(=O)Nc1cc2c(Nc3ccc(F)c(Cl)c3)ncnc2cc1O[C@H]1CCOC1 [Afatinib] | 42 | 44.2
28 | COc1cc2ncnc(Nc3ccc(F)c(Cl)c3)c2cc1NC(=O)C=CCN1CCCCC1 + CN(C)C/C=C/C(=O)Nc1cc2c(Nc3ccc(F)c(Cl)c3)ncnc2cc1O[C@H]1CCOC1 [Afatinib] | 45.1 | 29.8
29 | [O-]n1ccccc1=S.[O-]n1ccccc1=S.[Zn+2] [Zinc Pyrithione] + CN(C)C/C=C/C(=O)Nc1cc2c(Nc3ccc(F)c(Cl)c3)ncnc2cc1O[C@H]1CCOC1 [Afatinib] | 47.4 | 33.9
30 | CC(NCCCc1cccc(C(F)(F)F)c1)c1cccc2ccccc12 (configuration not stated) [Cinacalcet] + CN(C)C/C=C/C(=O)Nc1cc2c(Nc3ccc(F)c(Cl)c3)ncnc2cc1O[C@H]1CCOC1 [Afatinib] | 51.6 | 46.1
31 | Cl.Cl.Fc1ccc(C(c2ccc(F)cc2)N2CCN(CC=Cc3ccccc3)CC2)cc1 [Flunarizine 2HCl] + CN(C)C/C=C/C(=O)Nc1cc2c(Nc3ccc(F)c(Cl)c3)ncnc2cc1O[C@H]1CCOC1 [Afatinib] | 63.3 | 50.6
